# Only a selection was taken, and hits are over-represented in it overall.
# ROS inducer: raises reactive oxygen species in U2OS cancer cells; 46,000 compounds, 2% hits; ROS induction (% of piperlongumine), % at 10 µM; AID 624156; U2OS ROS induction, H2DCF-DA fluorescence; in the data active means ROS induction above about 79%, passing the limit was not always enough;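 further: 0% = DMSO vehicle median and 100% = reference compound median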
# * hit, by the source's call.
SMILES,ROS inducer
Clc1ccc(CSCc2nc3ccccc3[nH]2)cc1,-23
C[C@@H]1CN([C@@H](C)CO)C(=O)c2cccc(NC(=O)CCCCCC(=O)Nc3ccccc3N)c2O[C@H]1CN(C)CC1CC1,27
CCCNC(=O)[C@@]1(Sc2ccc(C)cc2)CC(=O)N(C2CCCCC2)[C@@H]1c1ccc(CO)cc1I,162*
COc1ccc(NC(=O)CSc2ncccc2C(=O)Oc2ccccc2Cl)cc1OC,9
CCCCC1(CC(=O)N2CCOCC2)C(=O)N(c2ccccc2)N(c2ccccc2)C1=O,0
C=CCNC(=O)[C@H]1[C@@H]2C(=O)O[C@@H](c3ccccc3)[C@@H](c3ccccc3)N2[C@@H](c2ccccc2OCCO)[C@]12C(=O)Nc1ccc(C#Cc3ccc(OC)cc3)cc12,14
COCCCNC(=O)[C@]1(Cc2ccccc2CN=[N+]=[N-])N=C(c2ccc(OCCCO)cc2)O[C@@H]1c1ccccc1,53
COc1ccc(-n2c3c(cc(C(N)=O)c2=O)C(=O)CC(C)(C)C3)cc1,1
O=C(Cn1cnc2c(nnn2Cc2ccc(Cl)cc2)c1=O)NC1CCCCC1,-12
COc1ccc(C2NC(=O)NC(C)=C2C(=O)c2ccccc2)cc1OC (stereo not given),-6
CCOC(=O)N1CC=C2C(C1)C(c1cccc(C(F)(F)F)c1)C(C#N)=C(N)C2(C#N)C#N (stereo not given),14
Cc1nc(C(=O)/C=C/N(C)C)cs1,-9
COc1cccc(C(=O)c2sc3nsc(SCc4ccccc4)c3c2N)c1,335*
C=CCNC(=O)[C@@H]1[C@H]2C(=O)O[C@H](c3ccccc3)[C@H](c3ccccc3)N2[C@H](c2ccccc2OCCO)[C@@]12C(=O)Nc1ccc(C#CCNC(N)=O)cc12,11
C=CCNC(=O)[C@H]1[C@@H]2C(=O)O[C@@H](c3ccccc3)[C@@H](c3ccccc3)N2[C@@H](c2ccc(OCCO)cc2)[C@]12C(=O)N(C(=O)OCCOC)c1ccc(C#Cc3ccc(OC)cc3)cc12,5
Cc1ccc2nc(Nc3nc(CSc4nc5ccccc5s4)cc(=O)[nH]3)nc(C)c2c1,166*
Cc1cccc(-n2c(=O)c3c4c(sc3n3c(=S)[nH]nc23)CCCC4)c1,2
O=C(c1ccc(N2CCOCC2)nc1)N1CCCCCC1,-4
Cc1cc(C(=O)Nc2cccc3c2O[C@H](CN(C)Cc2ccc(-c4ccccc4)cc2)[C@H](C)CN([C@@H](C)CO)C3=O)n(C)n1,19
C=CCN1C(=O)NC(=O)/C(=C\c2cn(Cc3ccccc3)c3ccccc23)C1=O,155*
O=C1OC2(CCCCC2)OC(=O)C1=CNc1ccc(Cl)cc1C(F)(F)F,-10
O=C(c1ccccc1Cl)N1CCN(c2ccc([N+](=O)[O-])c(NCc3cccnc3)c2)CC1,79*
COc1ccc(NC(=O)N(C)C[C@@H]2Oc3ncc(C#CCN(C)C)cc3C(=O)N([C@H](C)CO)C[C@@H]2C)cc1,-6
C[C@@H]1CN([C@@H](C)CO)C(=O)CCCn2nncc2CO[C@@H]1CN(C)Cc1ccc(-c2ccccc2)cc1,91*
FC(F)(F)C1NCCc2c1[nH]c1ccccc21 (stereo not given),-6
SMILES,ROS inducer
COC(=O)c1cn(C)c2ccc(S(=O)(=O)N3CCCCC3)cc2c1=O,-8
C[C@@H]1CN([C@H](C)CO)C(=O)Cc2cc(N(C)C)ccc2O[C@@H]1CN(C)Cc1ccc(C(=O)O)cc1,-5
O=C1O[C@H](c2ccccc2)[C@H](c2ccccc2)N2[C@H]1[C@@H](C(=O)N1CCN(c3ncccn3)CC1)[C@]1(C(=O)Nc3ccc(C#CCCO)cc31)[C@H]2c1ccccc1OCCO,33
CCN(CC)C(=O)Cn1ncc2c(C)n(Cc3ccccc3F)c(C)c2c1=O,-3
N#Cc1cccc(NC(=O)CCCC(=O)Nc2cccc(C#N)c2)c1,-10
CNC(=O)c1c(-c2ccccc2)c2cc(OC)ccc2n1CCN(C)C,-10
CCCc1cc(N2CCN(c3ccccc3)CC2)n2c(nc3ccccc32)c1C#N,48
O=C(Nc1cccc(F)c1)C1CCN(c2ncnc3c2sc2cccc(F)c23)CC1,111*
COc1cc(C)c(Br)cc1S(=O)(=O)NCCN1CCOCC1,142*
NC1=NC(=Nc2cccc(C(F)(F)F)c2)c2ccccc21,12
CC(=O)N1N=C(c2c(-c3ccccc3)c3cc(Cl)ccc3[nH]c2=O)CC1c1ccco1 (stereo not given),109*
C[C@@H]1CN([C@H](C)CO)C(=O)c2cccc(NC(=O)Nc3ccc(F)cc3)c2O[C@H]1CN(C)Cc1ccc(C(=O)Nc2ccccc2N)cc1,18
O=C(NCCCN1CCOCC1)NCc1cccc2ccccc12,-8
O=C(NCc1ccc(-c2cccs2)s1)NC(=O)c1ccccc1,-5
COc1cccc(CNC(=O)c2ccc3nc(SCc4ccc(F)cc4)n(C)c3c2)c1,16
CC(NC(=O)CSc1nn(-c2ccccc2)c(=S)s1)c1ccccc1 (stereo not given),8
CCc1ccc(NC(=S)NC(=O)c2cccs2)cc1,5
C[C@H](CO)N1C[C@H](C)[C@H](CN(C)C(=O)Nc2ccc(C(F)(F)F)cc2)Oc2ccc(NC(=O)Nc3cccc4ccccc34)cc2CC1=O,2
O=C1c2ccccc2NC(c2ccccc2)N1NS(=O)(=O)c1ccccc1 (stereo not given),-9
COc1cccc(C2C(C(=O)O)c3ccccc3C(=O)N2C)c1 (stereo not given),-17
